These results are taken from PubChem BioAssay (NCATS).

Each structure is given as a SMILES string. Results filed as inconclusive are left out. The source made the active and inactive calls. Unless noted, calls come from the whole dose curve; as a rule, active = well fitted curve in the direction sought with a large enough effect; inconclusive = small, poorly fitted or top-dose-only effect, or another doubt; inactive = no such curve, though single readings can be large; an effect the other way counts as inactive or inconclusive.

Assay [1] concerns the target Catechol O-methyltransferase (Homo sapiens) (UniProt P21964). The experiment in a line: Confirmatory Screen for Target Class Profiling of Small Molecule Inhibitors of Methyltransferases (AID 1745852; calls by dose curve; for activity change, negative = inhibition: % is set by controls: 0 for no effect and ±100 for the full control effect). Conditions: MTase-Glo luminescence, SAH detection, recombinant enzyme; measured here: COMT max response; stronger effect = lower value.
Assay [2] has as its target Guanidinoacetate N-methyltransferase (Homo sapiens) (UniProt Q14353). The assay is described as above. Conditions: MTase-Glo luminescence, SAH detection, recombinant enzyme; at 57.3 µM (top of the series).
Assay [3] has as its target Nicotinamide N-methyltransferase (Homo sapiens) (UniProt P40261). The assay is described as above. The following applies: MTase-Glo luminescence, SAH detection, recombinant enzyme; measured here: NNMT max response; stronger effect = lower value.
Assay [4] deals with Phenylethanolamine N-methyltransferase (Homo sapiens) (UniProt P11086). The description is as above. Conditions: MTase-Glo luminescence, SAH detection, recombinant enzyme; measured here: PNMT max response; stronger effect = lower value.
The target of assay [5] is Metallo-beta-lactamase type 2 (Klebsiella pneumoniae) (UniProt C7C422). The experiment in a line: qHTS to identify inhibitors of the New Delhi Metallo-beta-lactamase (NDM): assay validation screen against the NCATS LOPAC Collection (AID 1794843).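 Note: nitrocefin turnover by NDM-1 measured as 485 nm absorbance at plateau; % is set by controls: 0 for no effect and ±100 for the full control effect.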 Conditions: NDM-1 enzyme, nitrocefin hydrolysis, absorbance 485 nm; series mostly up to 38.4 µM. The gist of the method: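 NDM-1 at 2 nM final in 50 mM HEPES pH 7.0, 1 uM ZnSO4, 0.01% Tween20, preincubated with LOPAC compounds pinned in DMSO; 50 uM nitrocefin (stock) added. Hydrolysis read as absorbance at 485 nm in the plateau phase.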
In general terms: In qHTS, concentration-response curves come from the screen itself.

For assay [6], the target named is Glutathione peroxidase 1 (Homo sapiens) (UniProt P07203). The experiment in a line: Primary qHTS Assay for Inhibitors of Recombinant Selenoprotein Glutathione Peroxidase 1 (GPX1) (AID 1845191). For activity, negative = inhibition: % is set by controls: 0 for no effect and ±100 for the full control effect. Note: nearly all actives have a fitted effect of over 65% in size. The following applies: recombinant GPX1, GR-coupled NADPH fluorescence, 15 min; series mostly up to 48.8 µM. The gist of the method:
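GPX1 10 nM, GR 100 nM, GSH 1 mM, NADPH 0.5 mM, CHP 0.5 mM (final). 30-min cpd preincubation, RT. Ex340/Em450 read t=0, t=15 min.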

For assay [7], the target named is Phospholipid hydroperoxide glutathione peroxidase GPX4 (Homo sapiens) (UniProt P36969). The experiment in a line: Primary qHTS Assay for Inhibitors of Recombinant Selenoprotein Glutathione Peroxidase 4 (GPX4) (AID 1845192). Note: nearly all actives have a fitted effect of over 65% in size. The following applies: recombinant GPX4, GR-coupled NADPH fluorescence, 15 min; series mostly up to 50 µM. The essentials: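 qHTS, GR-coupled: GPX4 200 nM + cpd 30 min RT → GSH 1 mM, NADPH 0.5 mM, GR 100 nM → CHP 0.5 mM start; fluor 340/450 at t0 and t15 min; no-enzyme wells as control.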

The nature of assay [8]: qHTS profiling for inhibitors of Plasmodium falciparum proliferation (AID 504749).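 For activity, negative = inhibition: 0% = DMSO vehicle and full inhibition = artemisinin control.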 Note: nearly all actives have a fitted effect of over 60% in size. Note: potency is the fitted concentration of half-maximal effect. The following applies: P. falciparum in erythrocytes, SYBR Green DNA, 72 h, at 28.7 µM (top of the series). The gist of the method: (§1)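 Quantitative HTS: compounds pinned into medium, infected erythrocytes added (0.3% parasitemia, 2.5% hematocrit), 72 h culture at 37 C under 5% CO2. Saponin/Triton lysis with SYBR Green I, overnight RT, then fluorescence read.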

For a further assay, the system named is 3D7. Described as above. Conditions: P. falciparum in erythrocytes, SYBR Green DNA, 72 h; series mostly up to 28.7 µM. The gist of the method: as §1
The subject of a further assay is 7G8. The description is as above. Conditions: P. falciparum in erythrocytes, SYBR Green DNA, 72 h; series mostly up to 28.7 µM. The essentials:
as §1

In another assay the test system is AA1029. Described as above. Conditions: P. falciparum in erythrocytes, SYBR Green DNA, 72 h; series mostly up to 28.7 µM. The essentials: as §1
Assay [9] in a line: NCATS anti-infectives library activity on HEK293 viability as a counter-qHTS vs the C. elegans viability qHTS (AID 1745854). Note: % is set by controls: 0 for no effect and ±100 for the full control effect. The following applies: HEK293 viability counter-screen; series mostly up to 41.8 µM. The gist of the method:
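Cytotoxicity counter-screen to a worm viability qHTS: CellTiter-Glo luminescence read 10 min after reagent addition. Compounds (final up to 41.7 uM, a 1:5 dilution series) incubated 24 hr at 37C with 1,500 HEK293 cells per well; digitonin control.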

In the next assay the test system is AS120. The experiment in a line: qHTS profiling for inhibitors of Plasmodium falciparum proliferation (AID 504749).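 For activity, negative = inhibition: 0% = DMSO vehicle and full inhibition = artemisinin control.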 Note: nearly all actives have a fitted effect of over 60% in size. Note: potency is the fitted concentration of half-maximal effect. Conditions: P. falciparum in erythrocytes, SYBR Green DNA, 72 h; series mostly up to 28.7 µM. The essentials:
as §1

For a further assay, the system named is ATS189. The description is as above. Conditions: P. falciparum in erythrocytes, SYBR Green DNA, 72 h; series mostly up to 28.7 µM. The gist of the method: as §1
Another assay relates to ATS95. The assay is described as above. The following applies: P. falciparum in erythrocytes, SYBR Green DNA, 72 h; series mostly up to 28.7 µM. The gist of the method:
as §1

Sequence of Catechol O-methyltransferase (Homo sapiens) (P21964 whole entry, looked up): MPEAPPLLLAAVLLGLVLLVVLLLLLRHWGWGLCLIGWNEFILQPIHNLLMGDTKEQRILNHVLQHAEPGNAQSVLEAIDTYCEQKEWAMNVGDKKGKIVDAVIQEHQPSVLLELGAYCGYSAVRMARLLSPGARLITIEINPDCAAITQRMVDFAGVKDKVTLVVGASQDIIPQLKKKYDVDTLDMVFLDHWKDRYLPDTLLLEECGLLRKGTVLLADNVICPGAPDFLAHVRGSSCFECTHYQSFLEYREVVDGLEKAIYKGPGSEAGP
Sequence of Metallo-beta-lactamase type 2 (Klebsiella pneumoniae) (C7C422 whole entry, looked up): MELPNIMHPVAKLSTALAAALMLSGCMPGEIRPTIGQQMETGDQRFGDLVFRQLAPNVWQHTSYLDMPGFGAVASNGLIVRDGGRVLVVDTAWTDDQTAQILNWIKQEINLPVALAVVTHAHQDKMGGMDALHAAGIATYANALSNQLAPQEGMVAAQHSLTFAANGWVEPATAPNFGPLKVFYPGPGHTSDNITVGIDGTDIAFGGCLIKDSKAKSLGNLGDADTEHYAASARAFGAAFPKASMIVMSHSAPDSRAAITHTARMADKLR
Sequence of Glutathione peroxidase 1 (Homo sapiens) (P07203 whole entry, looked up): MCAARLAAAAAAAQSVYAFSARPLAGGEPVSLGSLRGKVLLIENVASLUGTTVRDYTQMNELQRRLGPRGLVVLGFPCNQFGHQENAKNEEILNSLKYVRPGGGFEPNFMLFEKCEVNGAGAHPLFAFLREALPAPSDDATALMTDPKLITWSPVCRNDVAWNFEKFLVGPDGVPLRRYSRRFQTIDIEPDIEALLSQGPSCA
Sequence of Phenylethanolamine N-methyltransferase (Homo sapiens) (P11086 whole entry, looked up): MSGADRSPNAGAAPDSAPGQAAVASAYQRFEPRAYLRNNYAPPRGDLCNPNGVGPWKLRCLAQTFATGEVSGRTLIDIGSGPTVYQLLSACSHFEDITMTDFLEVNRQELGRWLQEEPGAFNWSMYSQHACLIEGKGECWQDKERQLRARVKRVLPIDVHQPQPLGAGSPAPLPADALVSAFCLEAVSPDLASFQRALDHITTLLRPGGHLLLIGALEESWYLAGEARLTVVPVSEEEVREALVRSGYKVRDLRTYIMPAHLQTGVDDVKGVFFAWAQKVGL
Sequence of Nicotinamide N-methyltransferase (Homo sapiens) (P40261 whole entry, looked up): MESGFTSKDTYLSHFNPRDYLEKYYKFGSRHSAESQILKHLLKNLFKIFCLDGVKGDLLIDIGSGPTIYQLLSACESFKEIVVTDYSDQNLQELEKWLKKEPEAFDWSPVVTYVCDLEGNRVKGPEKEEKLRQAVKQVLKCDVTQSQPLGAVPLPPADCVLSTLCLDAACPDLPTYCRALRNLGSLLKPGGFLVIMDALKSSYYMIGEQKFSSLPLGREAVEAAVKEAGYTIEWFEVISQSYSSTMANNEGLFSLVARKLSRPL
Sequence of Phospholipid hydroperoxide glutathione peroxidase GPX4 (Homo sapiens) (P36969 whole entry, looked up): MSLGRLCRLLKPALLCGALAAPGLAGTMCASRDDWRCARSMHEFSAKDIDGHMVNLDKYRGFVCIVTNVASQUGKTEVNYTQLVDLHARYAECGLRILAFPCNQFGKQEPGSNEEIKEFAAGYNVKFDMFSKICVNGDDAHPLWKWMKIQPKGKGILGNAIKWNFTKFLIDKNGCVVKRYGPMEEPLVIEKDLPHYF

For `CCc1cccc(N(C)C(N)=Nc2cccc3ccccc23)c1`, the activity in assay [1] is -0.0494%; in assay [3], -4.43%; in [4], 1.17%. Also, in assay [2], the activity change, negative = inhibition was 4.76%. Moreover, the Potency result (in assay [5]; in assay [6]; with 3D7) was “inactive” throughout. Besides, the outcome in assay [7] was “inactive”. For the same compound, the figures for the activity, negative = inhibition in assay [8] (parasite line A) and in assay [8] (parasite line B) were -26.1% (inactive) and -10.7% (inactive), respectively. Also, the figures for the Potency in the assay on 7G8 and in the assay on AA1029 were 3.98 µM (active) and 3.55 µM (active), respectively.

In the case of `CCn1nc(C(=O)O)c(=O)c2cc3c(cc21)OCO3`, the Potency result in [5] and in assay [6] was “inactive” throughout. Besides, the outcome in assay [7] is “inactive”.

Consider `C[C@H](CS)C(=O)N1CCC[C@H]1C(=O)O`, for which the outcome in assay [9] and in [7] was “inactive” each time. In addition, the Potency result (in [6]; in the assay on 3D7; in the assay with 7G8; in the assay with AA1029; with AS120; in the assay on ATS189) was “inactive” throughout. In addition, in the assay on ATS95, the Potency entry was “inactive”. For the same compound, the activity, negative = inhibition in assay [8] (parasite line A) is -25.9% (inactive); in assay [8] (parasite line B), 10.2% (inactive).

On to `CCc1c(C)[nH]c2c1C(=O)C(CN1CCOCC1)CC2` (centres undefined), for which the activity in [1] was 6.21%; in assay [3], -7.58%; in assay [4], 4.21%. Also, the activity change, negative = inhibition in [2] is -2.7%. Further, the Potency result in [5] and in [6] was “inactive” in each case. Further, the outcome in assay [7] is “inactive”.

In the case of `CN(C)CC[C@@H](c1ccc(Br)cc1)c1ccccn1`, the values for the activity in assay [1], in assay [3] and in [4] were -5.16%, -23.7% and 0.473%, respectively. Moreover, in assay [2], the activity change, negative = inhibition was 1.79%. Further, the Potency result (in assay [6]; in the assay with 3D7; with ATS189) was “inactive” in each case. The outcome in assay [7] is “inactive”. In addition, the activity, negative = inhibition in [8] (parasite line A) is -5.21% (inactive); in assay [8] (parasite line B) it was 2.6% (inactive). Besides, the Potency with 7G8 is 8.91 µM (active).

For the compound `COc1cc(Cc2cnc(N)nc2N)cc(OC)c1OC`, the outcome in [9] and in assay [7] was “inactive” in each case. Besides, the Potency entry in [5] and in [6] was “inactive” throughout.

On to `CC(C)[N+](C)(CCOC(=O)C1c2ccccc2Oc2ccccc21)C(C)C`, for which the Potency result in assay [5] and in assay [6] was “inactive” in each case. For the same compound, the outcome in [7] was “inactive”.

For `C[C@]12CCC(=O)C=C1CC[C@@H]1[C@@H]2C(=O)C[C@@]2(C)[C@H]1CC[C@]2(O)C(=O)CO`, the Potency entry in assay [5] and in assay [6] was “inactive” throughout. Moreover, the outcome in assay [7] was “inactive”.

As to `CC(=O)OC(C)C[N+](C)(C)C` (centres undefined), the Potency result in assay [5] and in assay [6] was “inactive” throughout. The outcome in [7] is “inactive”.

In the case of `CC(=O)Nc1nnc(S(N)(=O)=O)s1`, the outcome in assay [9] and in assay [7] was “inactive” throughout. In addition, the Potency result (in assay [5]; in assay [6]; with 3D7; in the assay on 7G8; in the assay on AA1029; with AS120) was “inactive” each time. For the same compound, the Potency result in the assay on ATS189 and in the assay on ATS95 was “inactive” each time. The activity, negative = inhibition in [8] (parasite line A) is -9.91% (inactive); in [8] (parasite line B), 6.59% (inactive).

`C[C@@H](O)[C@H]1C(=O)N2C(C(=O)O)=C(SCCN=CN)C[C@H]12`: the Potency result in assay [5] and in [6] was “inactive” each time. In addition, the outcome in assay [7] was “inactive”.

With `C[C@]12CC[C@@H]3c4ccc(O)cc4C[C@@H](CCCCCCCCCS(=O)CCCC(F)(F)C(F)(F)F)[C@H]3[C@@H]1CC[C@@H]2O` (some centres undefined), the Potency entry in assay [5] and in assay [6] was “inactive” in each case. Also, the outcome in assay [7] is “inactive”.

Consider `N[C@@H](COP(=O)(O)O)C(=O)O`, for which the Potency entry in [5] and in [6] was “inactive” in each case. Besides, the outcome in assay [7] was “inactive”.

In the case of `CC(C)(C)NCC(O)c1cc(O)cc(O)c1` (centres undefined), the Potency result in assay [5] and in [6] was “inactive” throughout. The outcome in assay [7] was “inactive”.

As for `CN1C(=O)CC[C@H]1c1cccnc1`, the Potency result in assay [5] and in [6] was “inactive” each time. Also, the outcome in assay [7] is “inactive”.

Turning to `CCCNC(C)C(=O)Nc1ccccc1C` (centres undefined), the Potency result in [5] and in [6] was “inactive” throughout. In assay [7], the outcome is “inactive”.

As for `COc1cc(C(=O)OCCCN2CCCN(CCCOC(=O)c3cc(OC)c(OC)c(OC)c3)CC2)cc(OC)c1OC`, the activity was -6.42% in assay [1], -4.53% in assay [3] and 1.01% in assay [4]. Further, in assay [2], the activity change, negative = inhibition stood at 9.88%. In addition, the Potency result in [5] and in assay [6] was “inactive” each time. Besides, in [7], the outcome was “inactive”. The Potency in the assay on 3D7 is 11.2 µM (active); in the assay on 7G8 it was 8.91 µM (active); in the assay with AA1029, 11.2 µM (active); with AS120, 10 µM (active); in the assay with ATS189, 8.91 µM (active).
